Test results from PubChem BioAssay AID492947 (National Center for Advancing Translational Sciences (NCATS), 2010).
The whole screen tested about 330,000 compounds, of which about 80 (0.02%) were called active. The call rests on the fitted dose curve; in most records, active means well fitted activation curve with a large enough effect; inconclusive means small, poorly fitted or top-dose-only effect; inactive means flat fitted curve, though single readings scatter. Shown is part of a subset that was picked to be rich in actives.

target: Beta-2 adrenergic receptor (Homo sapiens) (UniProt P07550); test: qHTS assay of beta-arrestin-biased ligands of beta2-adrenergic receptor; conditions: beta-arrestin recruitment to beta2AR, cell-based reporter; series mostly up to 46.1 µM; further: nearly all actives have a fitted effect of over 65% in size
Source text: NIH Molecular Libraries Probe Production Network [MLPCN]
NIH Chemical Genomics Center [NCGC]
PI: Bryan Roth and Bob Lefkowitz
The concept of biased agonism is an emerging concept of molecular pharmacology which proposes that seven transmembrane receptors (7TMRs) or G protein-coupled receptors (GPCRs), exist in multiple signaling conformations and complexes and that ligands (either agonists or antagonists) can induce signaling biased responses for distinct signal transduction cascades.
Furthermore, accumulating evidence over the last decade has drawn attention to a novel function of beta-arrestins as signal transducers that scaffold various signaling molecules upon activation of 7TMRs. […] This beta-arrestin-biased signaling presumably leads to distinct physiological outcomes from those by G protein activation.
Additionally, the active receptor conformations which […] on this beta-arrestin signaling are likely different from those activating G protein signaling
The goal of this screening project will be to discover and optimize novel beta-arrestin-biased ligands for beta2-AR signaling. A luminescent cell-based assay for beta2-AR-mediated agonism, known as the Tango assay, has been validated in which ligand binding of a recombinant beta2-AR and subsequent recruitment of a recombinant beta-arrestin lead to the release of the transcriptional activator tTA, which upregulates transcription of a tTA-responsive luciferase gene. […] Compounds were screened as a concentration-titration series that ranged from 46 microM to 0.6 nM.
NCGC Assay Protocol Summary:
Tango cells were dispensed into white, solid, tissue-culture-treated 1536-well plates at 1500 cells/well in DMEM, containing 1% fetal bovine serum (FBS). Then, 23 nL of compounds or DMSO were delivered to each well using a pin tool. Plates were incubated at 37 degrees C, 5% CO2 for 18 hr. Then 2.5 uL luminescent substrate mix (in-house prepared: 150 mM Tris-Cl, pH 7.6, 3 mM MgCl2, 1% Triton X-100, 5 mM DTT, 0.5 mM CoA, 0.15 mM ATP, 0.44 mM D-luciferin, final concentrations) was added to each well. Plates were then incubated for 15 minutes at room temperature, and subsequently measured on a ViewLux plate reader for luminescent signal using a clear filter with a 10 second exposure and 2x binning. The %Activity was determined from the corrected luminescence values.
Concentration-response curves were fitted to the signals arising from the resulting luminescence. The concentration-effect curves were then classified based on curve quality (r2), response magnitude and degree of measured activity, and compounds were subsequently categorized based on their curve class.
Keywords: biased agonism, beta2-AR, beta-arrestin, GPCR, 7TMR, Tango, luminescence, MLSMR, MLPCN, NIH Roadmap, qHTS, NCGC

Sequence of Beta-2 adrenergic receptor (Homo sapiens) (P07550 whole entry, looked up): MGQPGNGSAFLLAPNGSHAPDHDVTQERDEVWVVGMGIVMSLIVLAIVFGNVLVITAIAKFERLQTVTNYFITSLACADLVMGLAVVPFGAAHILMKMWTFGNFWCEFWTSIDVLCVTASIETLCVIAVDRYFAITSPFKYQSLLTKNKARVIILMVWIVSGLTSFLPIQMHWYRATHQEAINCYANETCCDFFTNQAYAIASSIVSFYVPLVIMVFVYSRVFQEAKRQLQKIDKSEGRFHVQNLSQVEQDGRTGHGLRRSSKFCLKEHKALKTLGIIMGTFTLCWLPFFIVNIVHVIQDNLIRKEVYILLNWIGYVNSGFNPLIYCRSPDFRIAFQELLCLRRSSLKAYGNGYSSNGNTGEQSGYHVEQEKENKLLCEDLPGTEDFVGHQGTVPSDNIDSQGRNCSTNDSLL

Potency, inactive:
CCc1ccc2oc(=O)cc(CN3CCCCC3C)c2c1 (stereo not drawn)
Cc1nnc(SCC(=O)Nc2ccc(S(=O)(=O)Nc3ccc(Cl)nn3)cc2)s1
CCOC(=O)N1CCC(N(CCOC)C(=O)Nc2ccc(C)c(C)c2)CC1
COc1cc(C)c(C(C)C)cc1S(=O)(=O)n1ccnc1
O=C(Nc1cc(-c2nn(CC(=O)N3CCCCC3)c(=O)c3ccccc23)ccc1N1CCOCC1)c1ccc(Cl)cc1
O=C(CCNC(=O)c1ccccc1Cl)NN=Cc1ccco1
Cc1ccccc1N1CCN(C2CCCN(C(=O)c3cn4c(C)cccc4n3)C2)CC1 (stereo not drawn)
CC(C)CCNC(=O)CN(C(=O)Cn1nnc(-c2ccc(F)cc2)n1)C1CCCC1
Cn1c(SCC(=O)N2CCCC2)nnc1-c1cccs1
Cn1c(SCC(=O)Nc2ccc(Cl)cc2)nc(O)cc1=O
CCOCCCNC(=O)c1cn(CC(C)C)c(=O)c2c1c1ccccc1n2C
CCOC(=O)C1CCN(Cc2coc3ccc(Cl)cc3c2=O)CC1
COc1ccccc1N1CC(C(=O)Nc2nnc(SCC(=O)NC(C)C)s2)CC1=O (stereo not drawn)
CCn1cc(C(=O)Nc2cc(C)ccc2C)c(=O)c2ccc(C)nc21
COc1ccc(-n2nnnc2SCC(=O)NCc2cccs2)cc1
C[C@H]1COC(=O)[C@H](CC(=O)OC(C)(C)C)C/C=C\C[C@@H](CC(=O)N[C@H](CO)Cc2ccccc2)C(=O)N1
CCCOC1CCCN(C(=O)c2cc(COc3cncc(Cl)c3)on2)C1 (stereo not drawn)
COc1ccc(S(=O)(=O)N(C)C[C@H]2Oc3ccc(NS(=O)(=O)c4cccs4)cc3CC(=O)N([C@H](C)CO)C[C@H]2C)cc1
Cc1ccccc1-n1nc(C)c2c1N=C1C(Cl)=CC(Cl)=CN1C2c1ccc(C(=O)O)cc1 (stereo not drawn)
CC1CC1C(=O)OCC(=O)Nc1cccc(F)c1 (stereo not drawn)
Cc1nn(-c2ccccc2)c2sc(C(=O)N(Cc3ccco3)C(C)C(=O)NC(C)(C)C)cc12 (stereo not drawn)
CCN(C(=O)COC(=O)c1c(NC(C)=O)sc(C)c1C)C1CCS(=O)(=O)C1 (stereo not drawn)
O=C(Nc1ccccc1F)C1C2C=CC3(O2)C1C(=O)N(c1cccnc1)C3C(=O)NC1CCCCC1 (stereo not drawn)
COc1ccc(OCC(=O)NCCc2ccc(S(N)(=O)=O)cc2)cc1
c1ccc(-c2cnc(CN3CCN(c4ccccc4)CC3)o2)cc1
CC1(c2ccc(Cl)cc2Cl)NC(=O)N(CC(=O)Nc2cccnc2Cl)C1=O (stereo not drawn)
CC(=O)n1c(C=Nc2ccccc2)c(O)c2ccccc21
O=C(COc1ccccc1Cl)Nc1ccc(C(=O)c2ccc(C(=O)O)cc2)cc1
CCOc1cc2[nH]c(=S)n(CCCN3CCCC3=O)c(=O)c2cc1OCC
COc1ccc2c(-c3ccccc3)cc(SCC(=O)N(C)C3CCS(=O)(=O)C3)nc2c1 (stereo not drawn)
OC(COCC1COc2ccccc2O1)CN1CCN(c2ccc(F)cc2)CC1 (stereo not drawn)
Cc1c(Cl)cccc1NC(=O)NCc1ccc(C)n1C
CSc1nc2nc3c(c(=O)n2[nH]1)CCC3
